From PubChem BioAssay
Most compounds without a hit are left out; they make up all but 1% or so of the library.
RXFP1 agonist = activates the human relaxin receptor RXFP1; Q9HBX9; HEK293T-RXFP1 cAMP TR-FRET, 30 min; response scale: percent of porcine relaxin response, buffer zero; Potency, µM (series often up to 57.5 µM), for the others: top-dose activation, most hits filed as activators; 0.3% of 370,000 active; AID 2676; further: potency means the concentration at half of the fitted maximal effect; on the % scale 0 is the no-effect control and ±100 the full control effect; nearly all actives have a fitted effect of over 60% in size
Target sequence (Q9HBX9 whole entry, looked up): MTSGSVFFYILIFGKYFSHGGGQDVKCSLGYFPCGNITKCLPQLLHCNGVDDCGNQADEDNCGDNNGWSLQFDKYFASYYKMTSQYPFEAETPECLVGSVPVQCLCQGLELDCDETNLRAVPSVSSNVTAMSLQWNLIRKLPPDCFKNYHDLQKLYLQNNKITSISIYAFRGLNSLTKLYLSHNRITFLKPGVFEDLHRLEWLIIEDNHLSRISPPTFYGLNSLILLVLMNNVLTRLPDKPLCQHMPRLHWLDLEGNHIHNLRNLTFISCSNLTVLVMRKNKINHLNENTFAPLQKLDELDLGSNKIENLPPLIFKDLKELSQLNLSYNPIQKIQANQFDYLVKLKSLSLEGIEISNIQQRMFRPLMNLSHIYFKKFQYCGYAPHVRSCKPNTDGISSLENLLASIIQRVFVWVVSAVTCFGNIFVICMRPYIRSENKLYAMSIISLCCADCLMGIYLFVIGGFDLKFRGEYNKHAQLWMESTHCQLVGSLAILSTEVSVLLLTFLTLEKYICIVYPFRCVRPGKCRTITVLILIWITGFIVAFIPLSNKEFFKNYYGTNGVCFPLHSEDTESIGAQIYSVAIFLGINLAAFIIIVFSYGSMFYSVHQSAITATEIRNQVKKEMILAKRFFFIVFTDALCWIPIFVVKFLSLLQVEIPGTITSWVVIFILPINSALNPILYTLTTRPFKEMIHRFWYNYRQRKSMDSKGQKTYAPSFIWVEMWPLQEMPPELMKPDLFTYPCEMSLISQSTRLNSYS
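Agonist response is measured as cAMP accumulation in an RXFP1-transfected HEK293T line under PDE4 inhibition. Values are scaled between buffer-only and 29 nM porcine relaxin, and EC50s come from standard Hill equation fits.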
PTHR1 agonist = PTHR1 (human) receptor agonism | HEK293 GP2 PTHR1 cells, GloSensor cAMP luminescence, 1 h | 0.075% of 410,000 active | Potency, µM (titrated, usually from 115 µM), for inactives: at the highest dose activation, actives largely listed as activators; further: potency means the concentration at half of the fitted maximal effect; nearly all actives have a fitted effect of over 55% in size
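HEK-293-derived GP2 cells expressing PTHR1 and a GloSensor cAMP reporter, 3,000/well, plated overnight, given luciferin plus IBMX (each 0.5 mM as added) for 1 h at 37 °C, then compound for 1 h at 37 °C. Luminescence was read after 15 min at room temperature.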
gsp antagonist = antagonizes gsp, the McCune-Albright syndrome mutation; gsp-mutant cells, cAMP HTRF, 30 min; Potency, µM (doses to about 76.9 µM), for inactives: top-dose activity change, negative = inhibition, usual class: inhibitors; 0.4% of 340,000 active; AID 624288; calls by dose curve; cell line not stated here;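 further: intracellular cAMP measured with PDE inhibitor Ro 20-1724 present during compound exposure; potency means the concentration at half of the fitted maximal effect; on the % scale 0 is the no-effect control and ±100 the full control effect; nearly all actives have a fitted effect of over 65% in size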
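G418-selected cells were plated in DMEM/10% FBS for 16-24 h at 37C, then treated with compounds plus the PDE inhibitor […] (300 uM solution added) for 30 min at 37C. Intracellular cAMP was measured by HTRF after 30 min lysis at room temperature.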
RXFP1 antagonist = blocks the human relaxin receptor RXFP1; Q9HBX9; 0.59% of 350,000 active; activity change, negative = inhibition, % at 57.5 µM; HEK293-RXFP1, relaxin-stimulated cAMP HTRF, 30 min; stronger effect = lower value;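 active means activity change of -60% or lower, but not beyond a set lower limit; inconclusive means change between -60% and -40%, or beyond the set limit; inactive means change above -40%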; further: on the % scale 0 is the no-effect control and ±100 the full control effect
gsp ag = agonists of gsp mutant (McCune-Albright syndrome); gsp mutant cells, cAMP HTRF, 30 min; Potency, µM (titrated, usually from 76.9 µM), for inactives: at the highest dose activation (cAMP increase), most hits filed as activators; 0.13% of 340,000 active; AID 624287; active means well fitted activation curve with a large enough effect; inconclusive means small, poorly fitted or top-dose-only effect, or another doubt; inactive means no such curve, though single readings can be large or run the other way; cell line not stated here;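 further: phosphodiesterase inhibitor Ro 20-1724 added with compounds to block cAMP breakdown; potency means the concentration at half of the fitted maximal effect; nearly all actives have a fitted effect of over 60% in size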
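Cells in DMEM/10% FBS with G418 were pretreated with compounds in DMSO plus […] (300 uM stock) for 30 min at 37C. cAMP was measured by HTRF (cAMP-d2 plus anti-cAMP antibody-K) after 30 min at room temperature.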
An asterisk follows results filed as active; [ ] = dose if it differs, or a comment. Unless noted, the call rests on the fitted dose curve; in most records, active means well fitted curve in the direction sought with a large enough effect; inconclusive means small, poorly fitted or top-dose-only effect, or another doubt; inactive means no such curve, though single readings can be large; an effect the other way counts as inactive or inconclusive.

What do the screens show for `Cc1ccc([C@H]2Nc3ccc(S(=O)(=O)Nc4cccc(Cl)c4C)cc3[C@H]3C=CC[C@H]32)cc1`?
RXFP1 agonist: 2.4%; PTHR1 agonist: inactive; RXFP1 antagonist: -62.0*

What do the screens show for `COc1ccc(C2=NN(C(C)=O)C(c3cn(-c4ccccc4)nc3-c3cccs3)C2)cc1` (centres undefined)?
RXFP1 agonist: 0.4%; PTHR1 agonist: inactive

How did COc1ccc2oc(-c3ccc(C)c(NC(=O)COc4cc(C)cc(C)c4)c3)nc2c1 do in these assays?
RXFP1 agonist: 9.0%; PTHR1 agonist: inactive

What do the screens show for `COc1ccc(NC(=O)c2ccco2)cc1NC(=O)COc1ccccc1Cl`?
RXFP1 agonist: 28.6%; PTHR1 agonist: inactive; RXFP1 antagonist: -0.4

How did Cc1cc2nc(-c3ccc(SCC(=O)NC(C)C)nc3)[nH]c2cc1C do in these assays?
RXFP1 agonist: 5.6%

What do the screens show for `Nc1nnnn1-c1ccccc1`?
RXFP1 antagonist: -73.8*

How did CC(C)C(C(=O)Nc1nccs1)c1ccc(Cl)cc1 (centres undefined) do in these assays?
RXFP1 agonist: 3.0%; PTHR1 agonist: -19.0%; gsp antagonist: 12.5%; RXFP1 antagonist: -83.3*; gsp ag: -3.9%[15.4 µM]

What do the screens show for `COCCCn1c(C(=O)N2CCOCC2)cc2c(=O)n3ccccc3nc21`?
RXFP1 agonist: inconclusive; PTHR1 agonist: inactive; gsp antagonist: 10.5%; RXFP1 antagonist: 5.9; gsp ag: inconclusive

Results for CC1CCN(S(=O)(=O)c2ccc(NC(=O)CNC3CCCCC3)cc2)CC1 ?
RXFP1 agonist: -2.9%; PTHR1 agonist: inactive; gsp antagonist: 7.5%; RXFP1 antagonist: -104.2*; gsp ag: inconclusive

What do the screens show for `CCCc1nn2c(=O)cc(COC(=O)c3ccc(NC(=O)c4cccs4)cc3)nc2s1`?
RXFP1 agonist: 2.2%; PTHR1 agonist: -10.9%; RXFP1 antagonist: -28.9

Results for CCOc1cc(-c2ccc(OC(=O)c3ccccc3)c(OC)c2)cc(=O)c2c(C)oc(C)c12 ?
RXFP1 agonist: 2.9%; PTHR1 agonist: -8.1%; RXFP1 antagonist: -97.7*

What do the screens show for `Cc1cc(/C=N/n2cnnc2)c(C)n1-c1ccc(OCc2ccc(Cl)cc2Cl)cc1`?
RXFP1 agonist: 0.1%; PTHR1 agonist: -8.6%; gsp antagonist: 4.0%; RXFP1 antagonist: -21.2; gsp ag: -2.5%

How did CC(=O)N1CCc2c(sc(NC(=O)C3CCN(S(=O)(=O)c4cccs4)CC3)c2C(N)=O)C1 do in these assays?
RXFP1 agonist: 0.9%; PTHR1 agonist: -18.3%; gsp antagonist: -16.8%; RXFP1 antagonist: -60.3*; gsp ag: -4.9%[15.4 µM]

Results for O=C(NCCc1ccccc1Cl)c1cc2ccccn2n1 ?
RXFP1 agonist: 4.6%; PTHR1 agonist: -14.1%; RXFP1 antagonist: -6.8

Results for C[C@H]1CN([C@@H](C)CO)C(=O)c2cc(Br)cnc2O[C@H]1CN(C)C(=O)c1cccnc1 ?
PTHR1 agonist: -20.8%; RXFP1 antagonist: 10.1; gsp ag: 31.6µM*

How did Cc1nc(C)c(-c2csc(Nc3ccc(N)cc3)n2)s1 do in these assays?
RXFP1 agonist: 3.8%; PTHR1 agonist: -36.2%; gsp antagonist: -14.4%; RXFP1 antagonist: -1.6; gsp ag: -26.0%

Results for CCc1ccc(NC(=O)CSc2nc(-c3ccccc3)c(C#N)c(=O)[nH]2)cc1 ?
RXFP1 agonist: 25.1µM*; PTHR1 agonist: 20.9%; RXFP1 antagonist: 4.9

How did N#C/C(=N\Nc1cccc(Cl)c1)C(=O)c1ccccc1 do in these assays?
RXFP1 agonist: 2.1%; PTHR1 agonist: -22.0%[57.5 µM]; gsp antagonist: 15.8µM*; RXFP1 antagonist: 2.1; gsp ag: 0.1%

Results for O=C1c2ccccc2C(=O)c2c(/C=C/N3CCCCC3)ccnc21 ?
PTHR1 agonist: inactive; gsp antagonist: -4.6%; RXFP1 antagonist: 9.5; gsp ag: 8.91µM*
